Source: PubChem BioAssay (several laboratories)
Hits are enriched below; roughly 2.7% of the tested compounds scored in any of these assays.
Mcl1-Bid inh – Mcl-1/Bid binding inhibitors, primary screen, biochemical, TR-FRET, 1536-well; TR-FRET Mcl-1/Bid-Dy647 peptide binding; inhibition, % at 21.7 µM; 220,000 compounds, 0.97% hits;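 active = compounds that cut the binding signal by more than half at the single screening dose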;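 also: His-tagged Mcl-1 with europium anti-His antibody binding Bid BH3 peptide; 0% = Mcl-1 plus peptide wells and 100% = peptide-only wells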
Mcl1 Noxa PPI – Mcl-1/Noxa binding inhibitors, primary screen, biochemical, TR-FRET, 1536-well; 220,000 compounds, 1.5% hits; AID 1022, 2008; TR-FRET Mcl-1/Noxa peptide binding, 2 h; inhibition, % at 21.7 µM;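 active = compounds that cut the protein-peptide binding signal by more than 50% relative to plate controls in a single-dose test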;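 also: His-tagged Mcl-1 with rhodamine Noxa BH3 peptide and terbium anti-His antibody; 0% = Mcl-1 plus Noxa peptide wells and 100% = peptide-only wells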
Mcl-1 Bim block – inhibitors of Bim peptide binding to Mcl-1, primary screen, biochemical, bead-based flow cytometry, multiplex. Induced myeloid leukemia cell differentiation protein Mcl-1 (Homo sapiens), Q07820. Bim peptide-Mcl-1 binding. inhibition, % at 10 µM. 190,000 compounds, 0.1% hits. AID 1009, 2008; in the data active = inhibition above about 40%;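 also: 0% = no compound tracer wells and 100% = peptide blocker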
Pf gametocyte – late stage P. falciparum gametocyte viability inhibitors, primary screen, ATP luminescence, HTS | P. falciparum stage V gametocytes, 24 h | 150,000 compounds, 0.065% hits | inhibition, % at 10.9 µM | AID 743093, 2013;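 active = inhibition above the mean plus 3 SD of compounds within the control limits, set per campaign, cut at about 38% in these data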;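 also: 0% = DMSO wells and 100% = medium only without gametocytes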
14-3-3 Bad inh – inhibitors of 14-3-3 zeta/Bad binding, primary screen, biochemical, TR-FRET, bovine 14-3-3 zeta | TR-FRET 14-3-3zeta/Dy647-pBad peptide displacement, 1 h | inhibition, % at 21.7 µM | 220,000 compounds, 0.71% hits | AID 781, 2007 | 14-3-3 protein zeta/delta (Bos taurus), P63103;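 active = inhibition above about 70%, limit read from the data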;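 also: 0% = full 14-3-3 plus peptide FRET controls and 100% = background without 14-3-3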
eIF4E-4G inh – eIF4E–eIF4G protein interaction inhibitors, primary screen, biochemical, uHTS, TR-FRET, eIF4GI fragment. Eukaryotic translation initiation factor 4E (Mus musculus) + Eukaryotic translation …. TR-FRET eIF4E-eIF4GI(517-606) binding, 2 h. inhibition, % at 21.7 µM. 220,000 compounds, 0.37% hits. AID 782, 2007;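 active = inhibition above about 30%, limit read from the data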;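 also: 0% = full FRET control wells and 100% = background wells lacking eIF4GI fragment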
* = called active by the depositor; . = no result given; ! = not active in a repeat; [ ] = remark or other dose.

SMILES	Mcl1-Bid inh	Mcl1 Noxa PPI	Mcl-1 Bim block	Pf gametocyte	14-3-3 Bad inh	eIF4E-4G inh
N#CCCn1cc(C(=O)O)c(-c2cccc([N+](=O)[O-])c2)n1	-17	5	0	11	3	-3
Cc1cc2c(C(C)C)c(O)c(O)c(C=O)c2c(O)c1-c1c(C)cc2c(C(C)C)c(O)c(O)c(C=O)c2c1O	100*	118*	2	.	82*[fluorescence artefact?]	33*[fluorescence artefact?]
C=CCNC(=O)c1c(N)n(Cc2ccco2)c2nc3ccccc3nc12	-10	57*	-1	.	6	9
O=c1oc2ccccc2c(O)c1[C@H]1c2ccc(O)cc2Oc2c1c(=O)oc1ccccc21	-1	61*	.	19	7	4
Cc1cccc(-n2c(O)c(/C=C/C=Nc3ccccc3)c(=O)[nH]c2=O)c1	-28	6	0	.	-13	3
COc1ccc2oc3c(c2c1)NC(=O)CN=C3c1ccccc1	-29	5	1	-4	-5	6
[N-]=[N+]=NC1C[C@H](n2ccc(=O)[nH]c2=O)O[C@@H]1CO (stereo partly drawn)	-7	1	0	.	-3	1
CCOP(=O)(Cc1ccccc1)OCC	.	.	.	-2	.	.
Cc1cccc(N2CCc3c2nc2ccccc2c3N)c1	26	31	0	7	78*![fluorescence artefact?]	94*![fluorescence artefact?]
CSc1nc(N)c(N=Nc2ccc([As](=O)(O)O)cc2)c(=O)[nH]1	0	17	.	.	1	1
COc1cccc(N2C(=O)NC(=O)/C(=C/c3ccc4c5c(cccc35)CC4)C2=O)c1	9	52*	-6	-41	29	11
Nc1c(C(=O)NCCc2ccccc2)c2nc3ccccc3nc2n1CCN1CCOCC1	77*	15	1	.	76*[fluorescence artefact?]	26
COCCNP(=O)(c1ccccc1)c1nc2ccccc2s1 (stereo not drawn)	58*	4	-2	.	1	-5
O=C1c2ccccc2C(=O)N1Cc1nc2ccccc2c(=O)n1-c1ccccn1	-8	0	-1	-23	-6	31*
Cc1ccc(CN2CCN(Cc3ccccc3F)CC2)cc1	7	16	-3	-14	57	6
COC(=O)C(=O)N1CC2(C)CNCC(C)(C1)C2=O	-13	-7	-2	3	-8	-2
CN1C(=O)C(=Cc2sc(=O)n(-c3ccccc3)c2N2CCCCC2)C(=O)N(C)C1=O	97*	-5	.	15	-5	-6
O=C(O)c1c[nH]c2ccc(S(=O)(=O)N(CCCl)CCCl)cc12	6	6	0	-38	-8	-3
Cc1ccc(N2C(=O)NC(=O)/C(=C/c3ccoc3)C2=O)cc1	-80	77*	.	13	75*	35*
O=C(Cc1ccccc1)OCCNC(=O)c1cccnc1	47	13	92*	.	71*	-4
Cn1c(=O)c2c(ncn2CCCl)n(C)c1=O	4	16	1	.	-4	-2
COc1ccc(CCNC(=O)c2c(N)n(CCN3CCOCC3)c3nc4ccccc4nc23)cc1	10	22	-3	.	-8	14
CCc1c(C(=O)NN2C(=O)C3C4CCC(O4)C3C2=O)csc1C (stereo not drawn)	-14	-10	-3	9	-8	5
CC1(C)OC(c2ccccc2)=C/C(=C/C=C2C(=O)NC(=S)NC2=O)O1	-24	-30	26	.	-12	-2
CCCCN(Cc1ccccc1)C1CCN(CCc2ccccc2)CC1	16	51*	-7	16	17	0
SMILES	Mcl1-Bid inh	Mcl1 Noxa PPI	Mcl-1 Bim block	Pf gametocyte	14-3-3 Bad inh	eIF4E-4G inh
O=C(O)CCn1cc(C=C2C(=O)NC(=O)NC2=O)c(-c2ccc(Br)cc2)n1	-60	45	-1	4	-10	5
COc1cccc(-n2c(=S)[nH]c3ccccc3c2=O)c1	-29	11	-2	-9	-10	4
Cc1ccc(N=C(N(C)C)P(=O)(N(C)C)N(C)C)cc1	-9	2	0	-2	-8	-2
Clc1ccccc1N1CCN(Cc2ccc3c(c2)OCO3)CC1	.	.	.	-24	.	.
COC(=O)C1=C(c2cccc(C#N)c2)C[C@@H]2CC[C@H]1N2C(=O)NCc1cccc2ccccc12	.	.	.	-3	.	.
Nc1c(C(=O)NCCN2CCOCC2)c2nc3ccccc3nc2n1Cc1ccco1	-9	76*	3	.	-5	-1
Cc1ccc(N2C(=O)NC(=O)/C(=C\c3cnc(-c4ccccc4)nc3)C2=O)cc1	-10	75*	3	.	13	3
Cn1c[n+](C)cc1C(O)c1ccccc1 (stereo not drawn)	-37	32	0	8	19	11
COc1ccc2c(c1)NP(=S)(Oc1ccccc1)N2 (stereo not drawn)	-51	52*	.	.	14	4
Cc1ccccc1-n1c(O)c(/C=N/NC(=O)c2ccncc2)c(=O)[nH]c1=O	-35	-65	.	-13	1	2
CC1=NN(c2ccccc2)C(=O)C1/C=C1/C(=O)NC(=O)N(c2cc(C)cc(C)c2)C1=O (stereo not drawn)	10	20	-2	.	75*	-4
O=C(O)CCn1cc(C=C2C(=O)NC(=S)NC2=O)c(-c2cccc(Cl)c2)n1	14	97*	1	-7	30	9
O=C1NC(=O)C(=Cc2ccc(SC3CCCCC3)o2)C(=O)N1	-19	72*	-5	-33	16	20
Cn1c(O)c(/C=C/C=Nc2ccccc2)c(=O)n(C)c1=S	56*	70*	-4	-1	5	-1
CN1C(=O)CN=C(c2ccc(Cl)cc2)c2cc(Cl)ccc21	97*	16	-4	.	3	3
O=[N+]([O-])c1cc2c(cc1CNCCc1ccc3c(c1)OCO3)OCO2	56*	20	-5	-27	15	1
FC(F)(F)c1ccccc1CN1CCN(Cc2ccccc2)CC1	12	12	-2	0	74*	-5
CCN1CCN(Cc2nnnn2C(C)(C)C)CC1	-4	22	3	0	75*	3
O=c1c2ccccc2nc(/C=C/c2ccc(O)c(O)c2)n1-c1ccccc1	.	.	.	-20	.	.
